# Assay results as given in the supplement of paper PMC6555819.
# Key:
# Test in all cases: PBM binding z-score (relative to random genomic background probes); higher = stronger binding; sequences stand for … in GC…GCGATTGACAGCGTAGAATGAAGG
# [1] = tested on: PPARg:RXRa DBDmut IVT, anti-RXR (DBD mutation: RXRa K156A/R161A, NR concentration 270 nM, RXRa partner concentration 90 nM)
# Summary of the method: (§1)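 The probes on custom Agilent 4×180K protein-binding microarrays were double-stranded, with 34-nt variable regions bearing direct-repeat seeds, single-nucleotide variants, half-site ablations and random human genomic background sequences. Incubation lasted 1 h with ligand-free nuclear receptor dimers in PBS pH 7.4, 2% milk, 0.02% Triton X-100, 1 mM DTT, 0.2 mg/mL BSA and 0.4 mg/ml salmon testes DNA. Antibodies against each partner (one per run) detected bound dimers, and fluorescence scans were regression-normalized. Binding z-scores take the random background probes as reference.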
# [2] = tested on: PPARg:RXRa IVT, anti-PPARg (NR concentration 270 nM, RXRa partner concentration 90 nM)
# Summary of the method: as §1
# [3] = tested on: PPARg DBDmut:RXRa IVT, anti-PPARg (DBD mutation: PPARg1 K132A/R137A, NR concentration 270 nM, RXRa partner concentration 90 nM)
# Summary of the method: as §1
# [4] = tested on: PPARg DBDmut IVT, anti-PPARg (DBD mutation: PPARg1 K132A/R137A, NR concentration 270 nM)
# Summary of the method: as §1
# [5] = tested on: PPARg homodimer (NR concentration 180 nM)
# Summary of the method: as §1
# [6] = tested on: PXR:RXRa (NR concentration 270 nM, RXRa partner concentration 90 nM)
# Summary of the method: as §1
# [7] = tested on: PXR homodimer (NR concentration 270 nM)
# Summary of the method: as §1
# [8] = tested on: RARa:RXR (NR concentration 270 nM, RXRa partner concentration 90 nM)
# Summary of the method: as §1
# [9] = tested on: RARa homodimer (NR concentration 270 nM)
# Summary of the method: as §1
# [10] = tested on: RARb:RXRa (NR concentration 270 nM, RXRa partner concentration 90 nM)
# Summary of the method: as §1
# [11] = tested on: RARb homodimer (NR concentration 270 nM)
# Summary of the method: as §1
# [12] = tested on: RARg:RXRa (NR concentration 270 nM, RXRa partner concentration 90 nM)
# Summary of the method: as §1
# [13] = tested on: RARg homodimer (NR concentration 270 nM)
# Summary of the method: as §1
# [14] = tested on: RXRa DBDmut IVT, anti-RXR (DBD mutation: RXRa K156A/R161A, NR concentration 90 nM)
# Summary of the method: as §1
# [15] = tested on: RXRa homodimer (NR concentration 180 nM)
# Summary of the method: as §1
# [16] = tested on: THRa:RXRa (NR concentration 90 nM, RXRa partner concentration 90 nM)
# Summary of the method: as §1
# [17] = tested on: THRa homodimer (NR concentration 90 nM)
# Summary of the method: as §1
# [18] = tested on: VDR homodimer (NR concentration 270 nM)
# Summary of the method: as §1
Sequence,PBM binding z-score [1],PBM binding z-score [2],PBM binding z-score [3],PBM binding z-score [4],PBM binding z-score [5],PBM binding z-score [6],PBM binding z-score [7],PBM binding z-score [8],PBM binding z-score [9],PBM binding z-score [10],PBM binding z-score [11],PBM binding z-score [12],PBM binding z-score [13],PBM binding z-score [14],PBM binding z-score [15],PBM binding z-score [16],PBM binding z-score [17],PBM binding z-score [18]
CGAACTAGGTCATTGACAGGACTGTGAATAGTAA,7.96,8.16,2.42,3.75,1.48,1.11,0.155,1.81,-0.0382,3.43,2.4,3.66,4.03,2.31,2.35,2.49,0.524,0.706
ATATGTAGGTTAAGGGTCAGTCAGGTTGGTTCGC,7.48,7.77,4.77,2.22,3.78,4.14,2.03,4.53,2.65,3.51,3.81,4.01,3.14,1.4,4.19,2.78,1.68,2.75
CCGACTGGGGAAAGGTTACCATAACGCACAGCCA,0.181,0.852,-0.712,-0.726,1.01,1.26,0.0491,1.9,0.439,1.74,1.86,1.66,0.984,-0.493,2.28,1.13,-0.224,-0.242
CCTTACGGGTCACTCCAGCTTATAGCATCGGAGT,2.73,2.95,0.84,0.0391,1.95,2.52,0.285,3.54,0.557,3.56,2.64,4.1,4.22,1.69,3.9,2.22,-0.158,0.747
CGAACTAGGTCAAGGACAGTGATTCTCCGCACGC,8.31,8.3,2.89,2.07,1.69,1.37,-0.0135,2.28,0.11,4.21,3.36,3.83,4.62,1.49,2.77,3.42,2.19,0.466
ATAATGAGGTTATACGTAGATCAGGGAAGAAAGT,4.24,2.58,2.03,2.05,0.998,1.7,0.97,2.12,1.63,1.75,1.21,2.19,1.72,2.1,2.56,2.46,0.968,1.16
CCTACTGGGCCATCAGCTCATTGATATCAACGTT,3.97,3.36,-0.394,-0.205,-0.413,-0.673,-0.788,-0.689,-0.576,-0.0601,-0.431,-0.217,0.0511,-0.384,-0.717,-0.526,-0.399,-0.517
CTACCAAGGTGAACAAGGTCGTTAATTACTATTC,2.2,2.78,0.73,0.27,1.17,2.76,1.14,2.57,0.262,2.11,2.04,1.86,1.55,1.48,1.91,3.19,1.99,2.64
TCGAGTAGGTTAGTCGCGGCATTCAGCCAACATA,1.72,0.971,-0.971,-1.42,-0.911,-0.398,-0.771,-0.208,-0.937,-0.138,-0.376,-0.336,-0.495,-0.209,-0.0361,-0.287,-1.14,-0.682
TCATATAGGTAATACAGGTGAAATTCGGCATCTA,3.87,2.95,1.39,1.39,1.02,0.776,0.431,1.2,1.76,0.602,0.536,0.764,0.496,1.51,1.34,1.04,0.421,0.0975
CCTTCTGGGCCACGAAAGGTCATTGATTCAGTGA,5.63,5.14,1.99,2.08,5.35,5.74,1.61,5.44,2.53,4.21,4.62,4.94,4.61,0.819,5.38,4.04,0.878,2.42
AATACAGGGTCACTATGCCAGAGTAGGTACGAAT,3.26,4.74,1.77,1.8,1.62,2.9,0.523,3.67,1.11,4.01,2.83,4.76,4.14,2.94,5.15,3.31,1.27,2.48
CCGACTGGCGCAGAAAGGTTACCATACCATCCGG,-0.18,-0.419,-0.533,-1.05,0.499,0.354,-0.51,1.14,-0.466,1.35,1.78,0.821,0.575,-0.469,1.66,1.05,-0.286,-0.331
CCGACTGGGGCAGAAAGGTTACAATACCATCCGG,1.65,1.7,-0.655,-0.38,0.958,1.14,-0.0674,1.67,0.24,1.73,1.83,1.59,1.25,-0.65,1.75,0.907,-0.555,0.0532
ATCTCTAGGTAAGACTCATTTCAGTGAAGAACGC,2.23,1.3,0.559,1.36,1.13,-0.0936,0.605,0.211,1.77,0.27,0.362,-0.0496,0.0938,0.594,-0.0279,0.358,0.931,0.563
